Assay [1] can be described thus: Cytotoxicity counterscreen for inhibitors of SARS-CoV-2 cell entry (AID 1645845). Further: nearly all actives have a fitted effect of over 50% in size. On activity change, negative = cytotoxicity: on the % scale 0 is the no-effect control and ±100 the full control effect. To be noted: outcome: dose series up to 57.1 µM unless noted. A digest of the protocol:
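ATP-content luminescence (ATPLite 1step, 15 min RT) read after 48 h compound exposure of Expi293F cells stably expressing human ACE2; normalized to cells-only wells and media-only wells.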

Assay [2] in a line: Primary qHTS to identify inhibitors of SARS-CoV-2 cell entry (AID 1645846). Further: nearly all actives have a fitted effect of over 45% in size. To be noted: SARS-CoV-2 pseudovirus cell entry assay, luminescence; activity change, negative = inhibition: at 57.1 µM (top of the series) unless noted. A digest of the protocol:
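Luminescence readout (Bright-Glo luciferase) 48 h after pseudoparticle addition. HEK293-ACE2 cells, 1500/well; compound pre-incubation 1 h; Normalized to spike PP and bald PP.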
(qHTS replaces the single test concentration by a dilution series.)

Results filed as inconclusive are left out. Activity calls are given as the source filed them. The call rests on the fitted dose curve.
Potency means the concentration at half of the fitted maximal effect.

`Cc1c(F)cc(C(=O)NC2CC2)cc1-c1c(F)cn2c(C(C)(C)C)nnc2c1F`: the Potency result in assay [1] is “inactive”. In assay [2], the activity change, negative = inhibition was 3.6%.
Take `C[C@@H]1[C@H](O)[C@@H](C)/C=C/C=C/C=C/C=C/C=C/C=C/C=C/[C@H](O[C@@H]2O[C@H](C)[C@@H](O)[C@H](N)[C@@H]2O)C[C@@H]2O[C@](O)(C[C@@H](O)C[C@@H](O)[C@H](O)CC[C@@H](O)C[C@@H](O)CC(=O)O[C@H]1C)C[C@H](O)[C@H]2C(=O)O`: the Potency entry in assay [1] and in assay [2] was “inactive” in each case.
Turning to `C=Cc1cc(O)cc2nc(-c3ccc(O)c(F)c3)oc12`, the Potency entry in assay [1] was “inactive”. Also, the activity change, negative = inhibition in assay [2] is -0.0201%.
`CC1CCC(n2c3cnccc3c3cnc(Nc4ccc5c(n4)CCN(C(=O)CO)C5)nc32)CC1` (stereo not given): the activity change, negative = cytotoxicity in assay [1] was 4.82% [at 11.3 µM] (inactive). Further, the outcome in assay [2] was “inactive [at 11.3 µM]”.
On to `Cn1cc(-c2ccc3c(c2)CCN3C(=O)Cc2cccc(C(F)(F)F)c2)c2c(N)ncnc21`, for which the Potency result in assay [1] was “inactive”. Also, in assay [2], the activity change, negative = inhibition came out at 3.56%.
As for `CN(C)c1cccc(-c2c3c(=O)n(-c4ccccc4Cl)[nH]c3cc(=O)n2C)c1`, the Potency entry in assay [1] is “inactive”. Moreover, in assay [2], the activity change, negative = inhibition is -19.6%.
For `Cc1nc2cccc(N)c2c(=O)n1C1CCC(=O)NC1=O` (stereo not given) the same measures were “inactive” and -12.7%.
The corresponding values for `c1cn2cc(-c3ccc4cn[nH]c4c3)nc(Nc3ccc(N4CCOCC4)cc3)c2n1` are 2.82 µM (active) and -27%.
With `O=C(O)C1=CO[C@@H](O[C@@H]2O[C@H](CO)[C@@H](O)[C@H](O)[C@H]2O)[C@@H]2C(CO)=CC[C@H]12`, the Potency entry in assay [1] and in assay [2] was “inactive” throughout.
As for `COc1ccnc2[nH]cc(C(=O)C(=O)N3CCN(C(=O)c4ccccc4)C[C@H]3C)c12`, the Potency entry in assay [1] is “inactive”. Further, in assay [2], the activity change, negative = inhibition was -5.46%.
The corresponding values for `CC1=C2[N-][C@H]([C@H](CC(N)=O)[C@@]2(C)CCC(=O)NC[C@@H](C)OP(=O)([O-])O[C@H]2[C@@H](O)[C@@H](n3cnc4cc(C)c(C)cc43)O[C@@H]2CO)[C@]2(C)N=C(C(C)=C3N=C(C=C4N=C1[C@@H](CCC(N)=O)C4(C)C)[C@@H](CCC(N)=O)[C@]3(C)CC(N)=O)[C@@H](CCC(N)=O)[C@]2(C)CC(N)=O.O.[Co+2]` are “inactive” and -20.3%.
In the case of `CN1C(N)=N[C@](C)(c2cc(NC(=O)c3ccc(F)cn3)ccc2F)CS1(=O)=O`, the Potency result in assay [1] was “inactive”. The activity change, negative = inhibition in assay [2] was -0.893%.
Take `COC(=O)N1CC2(CC2)C[C@H](C(=O)NO)[C@H]1C(=O)N1CCN(c2ccccc2)CC1`: in assay [1], the Potency result is “inactive”. In assay [2], the activity change, negative = inhibition is -12.3%.
As to `CN(C)C1CCN(C(=O)c2ccc(NC(=O)Nc3ccc(-c4nc(N5CCOCC5)nc(N5CCOCC5)n4)cc3)cc2)CC1`, the figures for the Potency in assay [1] and in assay [2] were 1.12 µM (active) and 1.58 µM (active), respectively.
As for `CCc1cccc2c3c([nH]c12)[C@@](CC)(CC(=O)O)OCC3`, the Potency result in assay [1] was “inactive”. Besides, the activity change, negative = inhibition in assay [2] was -19.9%.
In the case of `N#Cc1ccc(N(Cc2ccc(Br)cc2)n2cnnc2)cc1`, the Potency entry in assay [1] is “inactive”. Also, the activity change, negative = inhibition in assay [2] is -18.8%.
With `N#C[C@@H]1C[C@@H]2C[C@@H]2N1C(=O)[C@@H](N)C12CC3CC(CC(O)(C3)C1)C2`, the Potency result in assay [1] is “inactive”. Also, the activity change, negative = inhibition in assay [2] was -14.2%.
The corresponding values for `COc1cc2c(NC3CCN(C)CC3)nc(N3CCCN(C)CC3)nc2cc1OCCCN(C)C` are “inactive” and -3.44%.
The corresponding values for `N#Cc1ccnc(N2C(=O)CC[C@H]2C(=O)N(c2cncc(F)c2)C(C(=O)NC2CC(F)(F)C2)c2ccccc2Cl)c1` (stereo not given in full) are “inactive” and -25.5%.
As to `CN[C@@H]1[C@@H](O)[C@@H](O[C@@H]2[C@@H](O)[C@H](O[C@H]3O[C@H](CN)[C@@H](O)[C@H](O)[C@H]3O)[C@@H](N)C[C@H]2NC(=O)C(O)CN)OC[C@]1(C)O` (stereo not given in full), the Potency result in assay [1] and in assay [2] was “inactive” each time.
Regarding `CCCCNc1ncc2c(-c3ccc(F)cc3)nn(CC3CCC(N)CC3)c2n1` (stereo not given), the Potency result in assay [1] is “inactive”. The Potency in assay [2] is 10 µM (active).
As for `COc1cc2c(cc1OCCCN1CCCC1)N=C(N)C21CCC1`, the Potency result in assay [1] is “inactive”. The activity change, negative = inhibition in assay [2] was -8.97%.
On to `OC[C@H]1O[C@@H](S[C@@H]2O[C@H](CO)[C@H](O)[C@H](n3cc(-c4cccc(F)c4)nn3)[C@H]2O)[C@H](O)[C@@H](n2cc(-c3cccc(F)c3)nn2)[C@H]1O`, for which, in assay [1], the Potency entry was “inactive”. Moreover, the activity change, negative = inhibition in assay [2] came to 2.64%.
In the case of `N#CCC1(n2cc(-c3ncnc4[nH]ccc34)cn2)CN(C2CCN(C(=O)c3ccnc(C(F)(F)F)c3F)CC2)C1`, the Potency result in assay [1] and in assay [2] was “inactive” in each case.
For the compound `O=C(CCNC(=O)c1ccc(OC(F)(F)F)cc1)N[C@@H]1CCCc2ccccc21`, the Potency entry in assay [1] was “inactive”. Besides, in assay [2], the activity change, negative = inhibition is 4.82%.
Take `OC1CCC([C@H](O)C[C@H]2c3c(F)cccc3-c3cncn32)CC1` (stereo not given in full): the Potency result in assay [1] and in assay [2] was “inactive” in each case.
Turning to `O=c1c(-c2ccc(O)cc2)coc2cc(O[C@@H]3O[C@H](CO)[C@@H](O)[C@H](O)[C@H]3O)ccc12`, the Potency result in assay [1] and in assay [2] was “inactive” throughout.
For the compound `COc1ccc(-c2c(C)nn3c(NCCN4CCOCC4)cc(C)nc23)cc1OC`, the Potency entry in assay [1] is “inactive”. In addition, the activity change, negative = inhibition in assay [2] amounted to 3.31%.
For `COc1cc([C@@H](CC(=O)O)c2ccc(C)c(CN3C[C@@H](C)Oc4ccccc4S3(=O)=O)c2)cc2nnn(C)c12` the same measures were “inactive” and 2.13%.
For `Cc1cc(C)c(S(=O)(=O)N(CCc2cccc(Br)c2)Cc2ccc(-c3cccc(S(C)(=O)=O)c3)cc2)c(C)c1` the same measures were “inactive” and -5.91%.

These data come from PubChem BioAssay (NCATS).
